# Source: the supplement of paper PMC10338343
# ± gives the standard deviation.
# Experiments:
# [1] = test system: MILI (PIWIL2) piRISC loaded with L1MC piRNA (26 nt); assay: pre-steady-state target cleavage rate (min^-1); guide: L1MC piRNA 5'p-UAACUAAAUACUAUGCAAGCUGUAGG; higher = faster piRNA-guided slicing of the target;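 note: 1 nM active piRISC with 0.1 nM target library at 33 °C single turnover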
# Summary of the method: (§1)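 Cleave-'n-Seq measured uncleaved targets by sequencing after a transcribed, DNA-blocked target RNA library […] was mixed with 1 nM active affinity-purified piRISC holding one synthetic guide, with or without 500 nM GTSF1 partner protein, at 33 °C in HEPES–potassium acetate buffer for 0–8 or 0–960 min. Counts were normalised to depth and to weakly complementary targets, three trials were pooled, and k3 was capped at 0.0001 min^-1. A burst-and-steady-state fit gave the pre-steady-state cleavage rate.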
# [2] = test system: EfPiwi piRISC loaded with L1MC piRNA (26 nt); assay: pre-steady-state target cleavage rate (min^-1); auxiliary factor: 500 nM Ephydatia muelleri Gtsf1; guide: L1MC piRNA 5'p-UAACUAAAUACUAUGCAAGCUGUAGG; MIWI and MILI are mouse PIWI proteins and EfPiwi is from a freshwater sponge; tags in brackets are library labels; higher = faster piRNA-guided slicing of the target
# Summary of the method: as §1
# [3] = auxiliary factor: 500 nM mouse GTSF1
# [4] = auxiliary factor: none (no GTSF1)
Sequence,"pre-steady-state target cleavage rate [1, 3]","pre-steady-state target cleavage rate [1, 4]",pre-steady-state target cleavage rate [2]
UCCUGCUACAGCUGUGCAUAGUAUUUAGUUA,0.263 ± 0.025,0.0081 ± 0.0032,0.00927 ± 0.0026
UCCUGGUACAGAUUGCAUAGUAUUUAGUUA,0.257 ± 0.028,0.0104 ± 0.0044,0.0131 ± 0.0038
UCCUGGAUGUGCGUGCAUAGUAUUUAGUUA,0.107 ± 0.012,0.0107 ± 0.0032,0.00405 ± 0.0027
UCCUGGAUGUCCUUGCAUAGUACUUAGUUA,0.0548 ± 0.01,0.00401 ± 0.0028,0.00586 ± 0.0027
UCCUCCUACAGCUUGGAUAGUAUUUAGUUA,0.294 ± 0.017,0.0109 ± 0.003,0.057 ± 0.012
UCCUCCUACUGCUUGCAUAGUAUUAAGUUA,0.15 ± 0.018,0.00292 ± 0.0026,0.00682 ± 0.0034
UCCUGGAACAGGUUGCAUAGUAUUAAGUUA,0.213 ± 0.023,0.00415 ± 0.0022,0.00329 ± 0.0021
UCCUGGUAGAGCUUGCAUAGUAUUAAGUUA,0.207 ± 0.034,0.00672 ± 0.0026,0.00385 ± 0.0022
UCCUCCUACAGCUUCAUAGUAUUUAGUUA,0.238 ± 0.013,0.0049 ± 0.002,0.0399 ± 0.015
UCCUGGAACAGCUUACAUAGUAUUUAGUUA,0.223 ± 0.018,0.00953 ± 0.0027,0.0502 ± 0.012
UCCUGGAUGUGCUUGCAUAGUGUUUAGUUA,0.0653 ± 0.013,0.00396 ± 0.0032,0.0123 ± 0.0051
UCCUCCUACAGCUUGCAAGUAUUUAGUUA,0.155 ± 0.017,0.00449 ± 0.0021,0.00641 ± 0.0026
UCCUCGUACAGCUAGCAUAGUAUUUAGUUA,0.281 ± 0.012,0.00766 ± 0.0022,0.0402 ± 0.01
UCCUCCUGCAGCUUGCAUAGUAUUUAGUUA,0.301 ± 0.018,0.0088 ± 0.0027,0.103 ± 0.024
UCCUGGAACAGCUUGCAUAGUGUUUAGUUA,0.146 ± 0.018,0.00335 ± 0.0028,0.0084 ± 0.0024
UCCUCCUACAGCUUGCGUAGUAUUUAGUUA,0.28 ± 0.015,0.0113 ± 0.003,0.031 ± 0.011
UCCUGGAACAGCUUGCCUAGUAUUUAGUUA,0.248 ± 0.015,0.00673 ± 0.0024,0.0399 ± 0.013
UCCUGGAUCAGCUUGAAUAGUAUUUAGUUA,0.247 ± 0.017,0.00991 ± 0.0026,0.0605 ± 0.015
UCCUGGAACAGCUUGCAUAGAAUUUAGUUA,0.0554 ± 0.01,0.00299 ± 0.0027,0.0051 ± 0.0017
